Measurements reported in PubChem BioAssay (NCATS).
Records with an inconclusive call do not appear. Calls of active or inactive are those of the source. Calls come from the whole dose curve; as a rule, active = well fitted inhibition curve with a large enough effect; inconclusive = small, poorly fitted or top-dose-only effect; inactive = flat fitted curve, though single readings scatter.

Assay: P-glycoprotein substrates identified in KB-8-5-11 adenocarcinoma cell line, qHTS therapeutic library screen (AID 1346987); note: nearly all actives have a fitted effect of over 65% in size
Settings: KB-8-5-11 (P-gp overexpressing) viability, CellTiter-Glo, 72 h; series mostly up to 44.5 µM; activity change, negative = cytotoxicity: at the top concentration
Method in brief: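 In this qHTS, P-gp-rich KB-8-5-11 cells received library compounds across a concentration range. Viability was quantified by luminescence after 72 h at 37 degree C.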
% is set by controls: 0 for no effect and ±100 for the full control effect.

| Compound | outcome | activity change, negative = cytotoxicity |
| --- | --- | --- |
| CCCCNC(=O)[C@@H]1Cc2ccccc2N1C(=O)[C@@H](N)CC | inactive |  |
| CCCCCCCCCCCC[n+]1ccc2ccccc2c1 |  | -28.3% (inactive) |
| C[C@H]1[C@H](C)CC[C@]2(C(=O)O)CC[C@]3(C(=O)O)C(=CCC4[C@@]5(C)CC[C@H](O[C@@H]6O[C@H](C)[C@@H](O)[C@H](O)[C@H]6O)C(C)(C)C5CC[C@]43C)[C@H]12 (stereo partly specified) |  | 6.32% [at 17.3 µM] (inactive) |
| CC1(C)O[C@@H]2C[C@H]3[C@@H]4CCC5=CC(=O)C=C[C@]5(C)[C@H]4[C@@H](O)C[C@]3(C)[C@]2(C(=O)CO)O1 |  | -2.59% (inactive) |
| OC[C@H]1O[C@@H](Oc2ccc(O)c3cccc(O)c23)[C@H](O)[C@@H](O)[C@@H]1O |  | 2.55% (inactive) |
| C=CC(C)(O)CC/C=C(/C)C(=O)OC1C(OC2OCC(OC3OC(CO)C(O)C(O)C3O)C(OC3OCC(O)C(OC4OC(C)C(O)C(O)C4O)C3O)C2O)COC(OC(=O)C23CCC(C)(C)CC2C2=CCC4C5(C)CCC(OC6OC(CO)C(OC7OC(CO)C(O)C(OC8OCC(O)C(O)C8O)C7O)C(O)C6O)C(C)(C)C5CCC4(C)C2(C)CC3O)C1O (stereo unspecified) |  | -0.997% [at 5.11 µM] (inactive) |
